Only some compounds are listed: those with a hit (about 12% of all), similar ones and a draw of the others.
G9a inh – G9a (human) methyltransferase inhibition. actives 8.8% (n = 350,000). Potency, µM (highest dose often 102 µM), for inactives: at the top dose activity, negative = inhibition, usual class: inhibitors. AID 504332. G9a H3K9 monomethylation, AlphaScreen, 2 h. Q96KQ7; further: potency means the concentration at half of the fitted maximal effect; on the % scale 0 is the no-effect control and ±100 the full control effect; nearly all actives have a fitted effect of over 75% in size
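Enzyme 20 nM + cpd, 15 min RT; add b-H3K9 pep 500 nM / SAM 20 uM; 2 h RT; anti-H3K9me1 Ab 0.5 ug/mL + SA donor / anti-rabbit acceptor beads 20 ug/mL each, 10 min; AlphaScreen read.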
BAZ2B block – blocks human BAZ2B | Q9UIF8 | AlphaScreen BAZ2B-H3K14Ac peptide displacement | Potency, µM (highest dose often 114 µM), for the others: at the top dose activity change, negative = inhibition, hits mostly inhibitors | actives 4.4% (n = 360,000); further: potency means the concentration at half of the fitted maximal effect; on the % scale 0 is the no-effect control and ±100 the full control effect; nearly all actives have a fitted effect of over 60% in size
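Protein-peptide AlphaScreen: BAZ2B 50 nM, b-H3K14Ac 50 nM, 1x PBS pH 7.4 + 0.01% Tween-20. Preincubation 30 min RT; cpd 30 min RT (top 110 uM); beads 20 min RT, light-protected.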
JMJD2A Tudor inh – inhibitors of human JMJD2A Tudor domain | actives 4.4% (n = 390,000) | O75164 | AID 504339 | AlphaScreen JMJD2A-Tudor / H3K4me3 peptide binding | Potency, µM (top dose mostly 114 µM), for the others: at the top dose activity change, negative = inhibition, hits mostly inhibitors; further: potency means the concentration at half of the fitted maximal effect; on the % scale 0 is the no-effect control and ±100 the full control effect; nearly all actives have a fitted effect of over 50% in size
PLK1 PBD block – inhibitors of human PLK1 polo-box domain binding; P53350; Plk1 PBD binding of FITC phosphopeptide, fluorescence polarization; Potency, µM, without a hit: max response, negative = inhibition, actives largely listed as inhibitors; actives 2.8% (n = 360,000); further: potency means the concentration at half of the fitted maximal effect; series mostly up to about 57 µM; on the % scale 0 is the no-effect control and ±100 the full control effect; nearly all actives have a fitted effect of over 65% in size
HP1b chromo inh – inhibitors of HP1-beta chromodomain binding to methylated histone tails; P83916; AlphaScreen HP1-beta / biotin-H3K9me3 peptide binding; Potency, µM (titrated, usually from 114 µM), for inactives: at the top dose activity change, negative = inhibition, usual class: inhibitors; actives 0.56% (n = 390,000); AID 540317; further: potency means the concentration at half of the fitted maximal effect; nearly all actives have a fitted effect of over 70% in size
Target sequence (P83916 whole entry, looked up): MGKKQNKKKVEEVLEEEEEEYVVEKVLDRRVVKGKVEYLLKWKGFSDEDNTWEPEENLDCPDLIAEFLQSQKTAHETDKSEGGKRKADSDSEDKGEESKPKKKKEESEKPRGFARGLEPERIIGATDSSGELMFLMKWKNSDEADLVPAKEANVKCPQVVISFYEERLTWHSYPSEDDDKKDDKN
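AlphaScreen: HP1-beta (50 nM) preformed 30 min with biotin-H3(1-18)K9me3 peptide (50 nM) in PBS pH 7.4, 0.01% Tween-20. Compound added for 30 min at RT, then streptavidin donor/nickel chelate acceptor beads (10 ug/mL) for 30 min.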
PI5P4Ka inh – inhibitors of human PI5P4K alpha; actives 1.2% (n = 330,000); max response, %; PI5P4Kalpha enzyme, ADP-Glo luminescence, 60 min; hits give low values; P48426; AID 652105; active means max response of -50% or lower; inconclusive means between -30% and -50%; inactive means -30% or higher; further: value at the top dose of about 77 µM; on the % scale 0 is the no-effect control and ±100 the full control effect
Target sequence (P48426 whole entry, looked up): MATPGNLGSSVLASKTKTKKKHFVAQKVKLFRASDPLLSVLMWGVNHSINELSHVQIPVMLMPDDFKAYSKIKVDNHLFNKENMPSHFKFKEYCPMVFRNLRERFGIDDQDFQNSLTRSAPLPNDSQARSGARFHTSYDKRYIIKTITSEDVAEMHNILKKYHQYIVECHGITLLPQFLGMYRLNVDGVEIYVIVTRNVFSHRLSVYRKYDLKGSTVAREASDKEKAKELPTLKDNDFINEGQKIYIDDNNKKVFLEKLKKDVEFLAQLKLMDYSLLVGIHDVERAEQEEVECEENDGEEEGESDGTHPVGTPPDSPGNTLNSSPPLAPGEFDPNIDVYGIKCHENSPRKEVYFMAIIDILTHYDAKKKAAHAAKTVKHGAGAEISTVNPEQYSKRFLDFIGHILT
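Compounds were pin-transferred onto PI5P4Kalpha and substrate in HEPES pH 7.4 buffer with EGTA, CHAPS and 5% DMSO. ATP (5 microM final) started the reaction, which ran 60 minutes at room temperature before ADP-Glo detection.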
Numbers without * were called inactive; ! = not confirmed by another sample; [ ] = another dose, or the depositor's remark. Unless noted, the call rests on the fitted dose curve; in most records, active means well fitted curve in the direction sought with a large enough effect; inconclusive means small, poorly fitted or top-dose-only effect, or another doubt; inactive means no such curve, though single readings can be large; an effect the other way counts as inactive or inconclusive.

Results for COc1cccc(CNC(=O)Cn2ccc3cc(S(=O)(=O)N4CCC(C)CC4)ccc32)c1 ?
G9a inh: 11.9%; BAZ2B block: -8.6%[57.1 µM]; JMJD2A Tudor inh: inconclusive; PLK1 PBD block: 9.47µM*; HP1b chromo inh: 15.4%; PI5P4Ka inh: -3.8

Results for COc1ccc(C(=O)N2CCc3ccccc32)cc1 ?
G9a inh: -5.2%[59 µM]; BAZ2B block: 0.5%; JMJD2A Tudor inh: -11.0%; PLK1 PBD block: -9.6%; HP1b chromo inh: 31.4%

What do the screens show for `O=C(CCS(=O)(=O)c1cccc2nonc12)Nc1ccc(Br)cc1`?
G9a inh: 7.7%; BAZ2B block: -1.1%; JMJD2A Tudor inh: 79.4µM*!; PLK1 PBD block: inconclusive; HP1b chromo inh: 5.0%; PI5P4Ka inh: -6.0

What do the screens show for `CC(C)CCN(CC(=O)NC1CCCC1)C(=O)C(=O)Nc1ccc2c(c1)OCCO2`?
G9a inh: 8.4%; BAZ2B block: 2.9%; JMJD2A Tudor inh: -6.9%; PLK1 PBD block: 10.8%; HP1b chromo inh: 22.1%; PI5P4Ka inh: 12.1

Results for COc1ccccc1CCC(=O)Oc1ccc(C#N)cc1OC ?
G9a inh: 25.1µM*; BAZ2B block: 1.6%; JMJD2A Tudor inh: 42.1%; PLK1 PBD block: -3.7%; HP1b chromo inh: 117.5%; PI5P4Ka inh: 6.4

How did CCc1ccccc1NC(=O)CNC(=O)CCNC(=O)Nc1ccccc1 do in these assays?
G9a inh: 9.4%[12.7 µM]; BAZ2B block: 11.0%; JMJD2A Tudor inh: -13.6%; PLK1 PBD block: -1.9%; HP1b chromo inh: 4.5%; PI5P4Ka inh: 0.4

What do the screens show for `O=c1[nH][nH]c2c1C(C1CCCCC1)OC(C1CCCCC1)C2` (centres undefined)?
PLK1 PBD block: -1.1%; PI5P4Ka inh: 22.9

Results for COc1cc(CNCc2ccncc2)cc(OC)c1OC ?
G9a inh: -4.0%[0.501 µM]; BAZ2B block: 1.1%; JMJD2A Tudor inh: -28.8%; PLK1 PBD block: -2.7%; HP1b chromo inh: 24.0%; PI5P4Ka inh: 1.2

Results for Cc1c(Cl)cccc1NC(=O)Cn1cc(C(=O)C2CCCCC2)c2ccccc21 ?
G9a inh: 2.6%[59 µM]; BAZ2B block: -1.1%; JMJD2A Tudor inh: -0.7%; HP1b chromo inh: 22.5%

How did S=c1cnc2ccccc2[nH]1 do in these assays?
G9a inh: 1µM*; BAZ2B block: 56.2µM*; JMJD2A Tudor inh: 4.47µM*; PLK1 PBD block: 11.9µM*; HP1b chromo inh: inconclusive; PI5P4Ka inh: -61.2*

What do the screens show for `CCN(CC)CCNC(=O)c1sc2nc3n(c(=O)c2c1C)CCCCC3`?
G9a inh: 0.9%[59 µM]; BAZ2B block: 12.2%; JMJD2A Tudor inh: -12.2%; HP1b chromo inh: 38.5%

Results for Cc1cc(C(=O)CSc2nnc(CCC(N)=O)n2C)c(C)n1C1CC1 ?
G9a inh: 50.1µM*; BAZ2B block: -6.8%; JMJD2A Tudor inh: -18.6%; PLK1 PBD block: -8.5%; HP1b chromo inh: 8.9%; PI5P4Ka inh: 7.5

What do the screens show for `C[C@H](NC(=O)c1ccc(Cl)cc1)C(=O)OCn1nnc2ccccc2c1=O`?
JMJD2A Tudor inh: inconclusive; PLK1 PBD block: -9.0%; HP1b chromo inh: 26.5%; PI5P4Ka inh: -4.8

How did O=C(NCCO)C(=O)Nc1c2c(nn1-c1ccc(F)cc1)CSC2 do in these assays?
G9a inh: inconclusive; BAZ2B block: 5.8%; JMJD2A Tudor inh: 0.6%; HP1b chromo inh: 42.9%

What do the screens show for `Fc1ccc(-c2cc(-c3nc(-c4ccccc4)no3)[nH]n2)cc1`?
G9a inh: -3.3%[59 µM]; BAZ2B block: 3.9%; JMJD2A Tudor inh: 0.3%; HP1b chromo inh: 47.2%

Results for O=C1c2ccccc2C(=O)N1c1cccc(N2C(=O)c3ccccc3C2=O)n1 ?
JMJD2A Tudor inh: -8.5%; HP1b chromo inh: 39.1%

How did Cc1ccccc1OCC(O)CN1CCN(CCN2C(=O)c3cccc4cccc(c34)C2=O)CC1 (centres undefined) do in these assays?
G9a inh: 79.4µM*; BAZ2B block: inconclusive; JMJD2A Tudor inh: inconclusive; PLK1 PBD block: -9.3%; HP1b chromo inh: -24.4%; PI5P4Ka inh: 2.5

How did Cc1nnc(NC(=O)CSc2nccn2-c2cccc(Cl)c2)s1 do in these assays?
G9a inh: 0.7%[59 µM]; BAZ2B block: -10.9%; JMJD2A Tudor inh: -20.3%; HP1b chromo inh: 8.6%[57 µM]

What do the screens show for `FC(F)(F)c1ccccc1CNCc1ccc2c(c1)OCO2`?
G9a inh: -63.0%; BAZ2B block: inconclusive; JMJD2A Tudor inh: 20µM*; PLK1 PBD block: -9.6%; HP1b chromo inh: inconclusive; PI5P4Ka inh: -0.6

What do the screens show for `Cc1cc(=O)[nH]c2nnc(SCC(=O)Nc3ccc(OC(F)(F)F)cc3)n12`?
G9a inh: 6.5%[59 µM]; BAZ2B block: 0.1%; JMJD2A Tudor inh: -6.2%; HP1b chromo inh: 30.9%

How did O=C(NNC(=S)Nc1ccccc1)c1ccccc1[N+](=O)[O-] do in these assays?
G9a inh: 31.6µM*; BAZ2B block: -13.8%; JMJD2A Tudor inh: -19.6%; PLK1 PBD block: -11.6%; HP1b chromo inh: 13.3%; PI5P4Ka inh: 4.0

Results for COc1ccccc1CNCC(=O)Nc1ccc(C#N)cc1 ?
G9a inh: 5.62µM*; BAZ2B block: 50.1µM*; JMJD2A Tudor inh: inconclusive; PLK1 PBD block: -1.8%; HP1b chromo inh: -21.0%; PI5P4Ka inh: 9.0

Results for COC(=O)\C(C(C)=O)=C(/C=C/C=C/C=C/N(C)C)N(C)C ?
G9a inh: 31.6µM*; BAZ2B block: 17.8µM*; JMJD2A Tudor inh: 11.2µM*; PLK1 PBD block: 70.3%; HP1b chromo inh: inconclusive; PI5P4Ka inh: 1.0

How did CC(Cl)C(=O)c1ccc2c(c1)CCN2C(=O)C1CC1 (centres undefined) do in these assays?
G9a inh: -44.6%; BAZ2B block: -17.4%; JMJD2A Tudor inh: -9.7%; PLK1 PBD block: 18.9µM*; HP1b chromo inh: 24.7%; PI5P4Ka inh: 0.0

What do the screens show for `CCOC(=O)c1cc(C#N)c(SCc2cccc3ccccc23)nc1C`?
G9a inh: 37.7%[59 µM]; BAZ2B block: 11.6%; JMJD2A Tudor inh: 23.6%; PLK1 PBD block: -6.8%; HP1b chromo inh: 48.9%; PI5P4Ka inh: -0.9

Results for CC(=O)C(Sc1ccc2nnc(-c3cccnc3)n2n1)C(C)=O ?
G9a inh: 70.8µM*; JMJD2A Tudor inh: -13.7%; PLK1 PBD block: -24.4%; HP1b chromo inh: 57.2%; PI5P4Ka inh: -6.0

Results for CC(NC(=O)c1ccc(S(=O)(=O)N(C)C)cc1)c1ccccc1 (centres undefined) ?
G9a inh: 4.0%[12.7 µM]; BAZ2B block: -4.8%; JMJD2A Tudor inh: 79.4µM*; PLK1 PBD block: inconclusive; HP1b chromo inh: -15.4%; PI5P4Ka inh: -4.6

Compound activity from PubChem.
